From PubChem BioAssay (NCI) come the findings set out here.

About 83,000 compounds went through this panel and 20% of them were active in at least one assay; those are over-represented in the sample as a whole.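 Activity criterion: percent growth below 10, measured after cells in 96-well plates were exposed to a single compound concentration for 48 hours.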 A number with no mark means an inactive call. Active and inactive are the calls of the source.

Common to all, as to experiment: NCI-60 one-dose screen, 48 h (100 = growth as untreated, 0 = no growth, -100 = all killed)
What all share (conditions): 10 µM unless noted

Test [1] concerns HCT-15 colon.
Test [2] deals with HT29 colon.
Test [3] relates to SNB-75 CNS.
Test [4] relates to SNB-19 CNS.
Test [5] deals with U251 CNS.
The test system of test [6] is PC-3 prostate.
The subject of test [7] is SK-MEL-5 melanoma.
Test [8] has as its system UACC-62 melanoma.
The test system of test [9] is LOX IMVI melanoma.
The subject of test [10] is SK-MEL-28 melanoma.

In the case of `CN(C)c1ccc(/C=C/C2=[N+](C)c3ccccc3C2(C)C)cc1`, the growth is 39.5% in test [1]; 12.5% in test [2]; 36.3% in test [3]; 13.2% in test [4]; 19.2% in test [5]; 4.64% (active) in test [6]. The growth was -4.87% (active) in test [7], 9.39% (active) in [8], 15.2% in [9] and 35.4% in [10].
For `COc1cc(-c2ccc(-c3ccc(C(=N)N)s3)s2)cc(OC)c1OC`, the growth is 13.6% in [1]; 4.42% (active) in test [2]; 75.5% in test [3]; 47.6% in test [4]; 1.13% (active) in test [5]; 47.1% in test [6]. Moreover, the growth is 23.2% in test [7], 81.3% in test [8], -63.3% (active) in test [9] and 7.05% (active) in test [10].
In the case of `CCOC(=O)c1c(N)sc2cc(O)ccc12`, the growth in test [1] is 97.1%; in [2], 104%; in test [3], 86.7%; in test [4], 106%; in test [5], 98.9%; in test [6], 103%. Further, the growth in [7] was 104%; in test [8], 92.3%; in test [9], 96.5%; in test [10] it was 92.7%.
In the case of `COc1cc(/C=C2\C(=O)N(CCOc3cc(O)c4c(=O)cc(-c5ccccc5)oc4c3)c3ccccc32)cc(OC)c1O`, the growth was 28% in [1]; 136% in test [2]; 44.9% in [3]; 65.3% in [4]; 39.7% in test [5]; 76.2% in test [6]. Besides, the growth was 68.1% in [7], 24.6% in test [8], 36.7% in test [9] and 83.6% in test [10].
For `CCC(C)C(N)C(=O)NC(CC(C)C)C(=O)N1CCCC1C(=O)NC(Cc1c[nH]c2ccccc12)C(=O)NC(CCCCN)C(=O)NC(Cc1c[nH]c2ccccc12)C(=O)N1CCCC1C(=O)NC(Cc1c[nH]c2ccccc12)C(=O)NC(Cc1c[nH]c2ccccc12)C(=O)N1CCCC1C(=O)NC(Cc1c[nH]c2ccccc12)C(=O)NC(CCCNC(=N)N)C(=O)NC(CCCNC(=N)N)C(N)=O` (stereo not given), the growth is 106% in [1]; 83.5% in test [2]; 105% in test [3]; 106% in test [4]; 112% in test [5]; 91.7% in test [6]. Further, the growth is 104% in [7], 102% in [8], 98.5% in test [9] and 114% in [10].
As to `CC/C(=C(/c1ccc(Cl)cc1)c1ccc(OCCN2CCCCCC2)cc1)c1ccccc1`, the growth in test [1] was 35.3%; in test [2], 17%; in [3], 107%; in test [4] it was 83%; in test [5] it was 62.4%; in test [6], 63.3%. The growth in test [7] is 79.6%; in test [8] it was 87%; in test [9] it was 68.5%; in [10], 95.7%.
Turning to `COC1CC(O)C2=C(CC3C(/C(C)=C\CC=C(C)C)CCC3(C)O2)C1=O` (stereo not given), the growth in test [1] was 110%; in test [2], 99.4%; in test [3], 107%; in test [4], 103%; in [5], 99%; in [6], 93.6%. Also, the growth in [7] is 99.2%; in [8], 94.9%; in [9], 106%; in test [10], 119%.
Take `O=c1oc2ccccc2cc1-c1nn(-c2ccccc2)cc1/C=N/Nc1nc(-c2ccccc2)c(N=Nc2ccccc2)s1`: the growth in test [1] was 41.9%; in test [2], 31.5%; in [3] it was 26.6%; in [4], 85.1%; in test [5], 47.6%; in [6], 82.1%. Moreover, the growth is 79.7% in test [7], 59.8% in [8], 70% in test [9] and 89% in [10].
As to `C=C(C)[C@@H]1CC[C@]2(C(=O)NC(C)=O)CC[C@]3(C)[C@H](CC[C@@H]4[C@@]5(C)CCCNC(C)(C)[C@@H]5CC[C@]43C)[C@@H]12`, the growth in test [1] was -33.2% (active); in test [2], -5.24% (active); in test [3] it was 52%; in test [4] it was 58.3%; in test [5] it was -41.6% (active); in test [6], 27.4%. Further, the growth in test [7] is -94.5% (active); in [8], 81.6%; in test [9], -81.8% (active); in test [10], -88.4% (active).
With `CCOC(=O)c1c(C)c2c(n1Cc1ccccc1)CSc1cc(C#N)c(=O)[nH]c1-2`, the growth was 66.3% [100 µM] in test [1]; 71% [100 µM] in test [2]; 25.4% [100 µM] in test [3]; 89.3% [100 µM] in [4]; 49.8% [100 µM] in test [5]; 70% [100 µM] in test [6]. Also, the growth in test [7] is 100% [100 µM]; in [8], 70.9% [100 µM]; in test [9], 72.9% [100 µM]; in [10] it was 105% [100 µM].
For `C#CCOc1ccc(C2=NN(CCCC)C3N=C(Cl)c4ncn(CCCC)c4N23)cc1OCC#C` (stereo not given), the growth is 88.9% in test [1]; 96.9% in [2]; 83.3% in [3]; 94.6% in test [4]; 79.6% in test [5]; 63.6% in [6]. Moreover, the growth in [7] is 89.7%; in test [8], 69.6%; in [9] it was 85.8%; in test [10], 93.6%.
As for `CCOc1ccc(-c2cc(C3(S(=O)(=O)c4ccc(C)cc4)CC=CC3)on2)cc1`, the growth is 75.3% in test [1]; 77.7% in test [2]; 97.3% in test [3]; 95.4% in test [4]; 89.4% in [5]; 75.2% in [6]. Besides, the growth in test [7] is 69.8%; in test [8], 66.7%; in [9], 91.1%; in test [10], 115%.
Consider `CCN1C(=O)N(CC)C2C1NN=c1s/c(=C3\C(=O)N(C)c4ccccc43)c(=O)n12` (stereo not given), for which the growth in test [1] was 22.2%; in test [2], 11.5%; in [3], -10.8% (active); in [4], 37.2%; in test [5], 34.9%; in [6], 35%. In addition, the growth in test [7] is 32.8%; in test [8] it was 29.1%; in test [9], 47.7%; in test [10], 52.6%.
Take `CN(Cc1ccccc1)c1nc(Cl)c(C2CC(c3ccc(Cl)cc3)=NN2c2cc(Cl)cc(Cl)c2)s1` (stereo not given): the growth was 98.8% in test [1]; 92.9% in test [2]; 90.4% in test [3]; 108% in test [4]; 109% in test [5]; 92.5% in [6]. The growth in [7] is 107%; in [8], 98.1%; in [9], 97.8%; in test [10], 112%.
Regarding `CCOC(=O)c1cc(C(=O)c2cc(OC)cc(OC)c2)n2ccccc12`, the growth in test [1] is 25.6%; in test [2], 10.1%; in test [3], 20.5%; in test [4], 41.7%; in test [5] it was 38.6%; in [6] it was 40.4%. Besides, the growth in [7] is 27.4%; in [8], 30.9%; in test [9], 38.1%; in test [10] it was 67.3%.
With `Oc1cccc(-c2nc(-c3n[nH]c(=S)n3-c3ccccc3)cc3c2[nH]c2ccccc23)c1`, the growth in [1] is 20.3%; in [2] it was 6.61% (active); in [3] it was -11.5% (active); in [4], 24.2%; in [5] it was 14%; in [6], 30%. For the same molecule, the growth is 9.76% (active) in [7], 32% in test [8], 8.16% (active) in test [9] and 31.4% in test [10].
In the case of `Nc1ncc(-c2ccc3ncnc(N4CCc5ccc(Cl)cc54)c3c2)cn1`, the growth in test [1] is 7.19% (active); in test [2], 1.74% (active); in test [3] it was -11.6% (active); in [4], 14.1%; in test [5], 9.31% (active); in test [6], 8.82% (active). Moreover, the growth in test [7] was -52.2% (active); in [8] it was -23.6% (active); in test [9] it was 1.27% (active); in test [10] it was -6.35% (active).
On to `COc1ccc(C(=O)/C=C/c2ccc(Cl)cc2)cc1S(N)(=O)=O`, for which the growth in test [1] is 26.3%; in test [2] it was 43.6%; in test [3], 82.5%; in test [4] it was 14%; in test [5], 32%; in [6], -55.6% (active). Further, the growth in test [7] is 85.7%; in [8], 46.4%; in [9] it was 10.6%; in test [10] it was 97.8%.
For the molecule `Cc1nn(-c2ccccc2)c(Oc2ccccc2)c1/C=N/NC(=O)Cn1c(=O)sc2ccccc21`, the growth was 56.7% in test [1]; 46.8% in test [2]; 48.6% in test [3]; 61.1% in [4]; 51.3% in [5]; 44.5% in [6]. The growth is -47.7% (active) in test [7], 52.1% in test [8], 48.7% in test [9] and 87.5% in test [10].
With `c1ccc(-c2cn3nc(-c4c[nH]c5ccccc45)sc3n2)cc1`, the growth was 56.2% in test [1]; 86% in [2]; 54.1% in test [3]; 87.6% in [4]; 92.4% in test [5]; 76.8% in [6]. Further, the growth was 74.2% in test [7], 71% in test [8], 86% in [9] and 86.8% in test [10].
Regarding `C=CCOC(=O)C1=C(C)N(CC)C(=O)N(CC)C1c1c(Cl)n(C)c2ccccc12` (stereo not given), the growth in [1] is 78.4%; in test [2] it was 82.3%; in [3], 81.6%; in [4], 75.6%; in test [5], 88.3%; in test [6], 50.4%. In addition, the growth is 96.5% in test [7], 59.4% in test [8], 52.8% in [9] and 99.2% in test [10].
Consider `O=c1cc(-c2nccc3c2[nH]c2ccccc23)c2cc(Cl)ccc2o1`, for which the growth in [1] was 24.3%; in test [2], 7.6% (active); in test [3], 39.8%; in [4] it was 43.7%; in test [5], 29.6%; in test [6], 30.7%. The growth is 32.1% in test [7], 45.5% in test [8], 50.1% in test [9] and 64.6% in [10].
As for `CC/C(=C(/c1ccc(Cl)cc1)c1ccc(OCCN(CC)CC)cc1)c1ccc(OC)cc1`, the growth is 16.7% in [1]; -3.6% (active) in [2]; 97.2% in test [3]; 69.5% in test [4]; 33.5% in [5]; 33.9% in test [6]. Further, the growth is 46.1% in [7], 72.8% in test [8], 42.3% in [9] and 56% in test [10].
With `C=CCNc1nc(O)c(/C=C2\C=Nc3ncccc32)s1`, the growth was 24.7% in [1]; 26.4% in [2]; -67.3% (active) in test [3]; 11% in [4]; 0.764% (active) in test [5]; 12.6% in [6]. Further, the growth in test [7] is 2.01% (active); in test [8], 9.75% (active); in test [9] it was 0.553% (active); in test [10], -2.4% (active).
For the molecule `C(CCCSC1=NCCN1)CCSC1=NCCN1`, the growth was 102% in test [1]; 95% in test [2]; 91.4% in [3]; 114% in test [4]; 98.2% in [5]; 64.7% in test [6]. Besides, the growth in test [7] was 107%; in test [8] it was 107%; in test [9] it was 99.1%; in test [10] it was 113%.
`CC(C)(C)n1cc(-c2ccnc(NCCNS(=O)(=O)c3ccc(C(F)(F)F)cc3)c2)c(-c2ccccc2)n1`: the growth in test [1] is 75.6%; in test [2] it was 53.7%; in test [3], 80.9%; in test [4], 101%; in test [5] it was 75.4%; in [6] it was 65.8%. Further, the growth in test [7] was 80.7%; in test [8], 80.9%; in test [9], 93.1%; in [10] it was 100%.
